Drawing on PubChem BioAssay AID488969 (Vanderbilt High Throughput Screening Facility, 2010), this text covers z-score for 58 compounds.

Over roughly 110,000 compounds, “z-score” has its median near -0.1; the highest 2% begin near 2. Many of the other results were omitted from the sample, so the highest values are more common in it than they were. Activity calls are given as the source filed them.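 Rule for the calls: active = z-score in the third read window above 3 or below -3; inactive = the rest.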

The target in this assay is Metabotropic glutamate receptor 8 (Rattus norvegicus) (UniProt P70579). The assay is described as follows: rat mGluR8 modulators via GIRK flux, primary screen, cell-based, thallium flux, HTS (AID 488969). The following applies: HEK293 rat mGluR8, GIRK (G protein-gated inwardly rectifying potassium channel) thallium flux, FluoZin2; at 10 µM; stronger effect = higher value.
Metabotropic glutamate receptor 8 (Rattus norvegicus), sequence (P70579 whole entry, looked up): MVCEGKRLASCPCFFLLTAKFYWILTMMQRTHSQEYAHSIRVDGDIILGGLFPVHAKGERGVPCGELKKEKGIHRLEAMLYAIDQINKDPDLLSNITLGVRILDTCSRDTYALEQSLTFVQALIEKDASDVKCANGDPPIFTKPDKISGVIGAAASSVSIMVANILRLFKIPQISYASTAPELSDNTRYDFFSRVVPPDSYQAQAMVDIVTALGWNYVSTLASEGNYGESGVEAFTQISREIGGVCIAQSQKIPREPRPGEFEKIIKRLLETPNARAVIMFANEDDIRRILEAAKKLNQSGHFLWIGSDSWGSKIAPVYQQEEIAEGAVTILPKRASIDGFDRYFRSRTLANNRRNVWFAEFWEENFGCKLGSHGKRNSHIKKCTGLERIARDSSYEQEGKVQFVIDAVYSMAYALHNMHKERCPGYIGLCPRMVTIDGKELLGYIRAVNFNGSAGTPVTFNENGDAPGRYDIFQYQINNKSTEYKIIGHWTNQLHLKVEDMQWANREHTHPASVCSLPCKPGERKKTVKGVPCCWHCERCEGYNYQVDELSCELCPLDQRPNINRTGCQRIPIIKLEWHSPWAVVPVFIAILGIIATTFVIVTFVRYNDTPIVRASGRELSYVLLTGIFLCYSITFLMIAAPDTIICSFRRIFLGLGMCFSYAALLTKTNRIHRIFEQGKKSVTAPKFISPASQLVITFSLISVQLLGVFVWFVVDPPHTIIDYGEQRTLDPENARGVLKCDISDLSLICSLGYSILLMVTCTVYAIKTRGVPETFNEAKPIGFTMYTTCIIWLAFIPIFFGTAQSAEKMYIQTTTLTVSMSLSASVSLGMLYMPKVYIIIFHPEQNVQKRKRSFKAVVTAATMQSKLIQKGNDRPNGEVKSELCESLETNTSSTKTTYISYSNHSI
As for `COC(=O)c1ccccc1-n1c(C)nc2ccccc2c1=O`, the z-score amounted to -0.159.

In turn, `CC(C)CN(CC(C)C)c1ccc(C=C2C(=O)NC(=S)NC2=O)cc1[N+](=O)[O-]` came in with a z-score of 2.35. To `CC(Cc1ccccc1Sc1ccc(O)cc1)N(C)C` (stereo not drawn) belongs 1.64. To `CCN1C(=O)C(=C/C=C/c2ccco2)C(=O)N(CC)C1=S` belongs -0.628. As for `COc1cc(-n2c(=S)[nH]c3ccccc3c2=O)c(Cl)cc1Cl`, the z-score is 6.65 (active).

In the case of `O=c1[nH]c2ccccc2c(=O)n1-c1cccc(Cl)c1`, the z-score was -0.0839.

For the compound `O=C(COc1ccccc1)c1cn(Cc2ccccc2)c2ccccc12`, the z-score was -0.418.

On to `Cc1nn(Cc2ccccc2)c(Cl)c1C(=O)OC(C)C(=O)Nc1ccc(F)cc1Cl` (stereo not drawn), for which the z-score is 0.0724. To `COCCn1c(-c2ccccc2)cc(C(=O)O)c1C` belongs 2.06.

`COC(=O)C(O)(c1ccc(NC(=S)NC(=O)c2ccccc2)cc1)C(F)(F)F` (stereo not drawn): the z-score is 0.443. In turn, `CCC(=NCc1ccc(F)cc1)c1c(O)n(C)c(=O)n(C)c1=O` showed a z-score of -0.274. To `O=c1[nH]c(=O)n(Cc2ccccc2)c(O)c1C=Nc1ccc(CN2CCOCC2)cc1` belongs -0.0494; to `CN(C)CCOC(=O)c1cn(Cc2ccccc2)c2ccccc12`, 2.01. For the compound `CC(C)CCn1c(=O)c(C(=O)Nc2ccccc2S(N)(=O)=O)c(O)c2ccccc21`, the z-score is 2. The figure for `CCOC(=O)c1sc(/N=C/c2c(O)n(-c3cccc(C)c3)c(=O)[nH]c2=O)c(C#N)c1C` is -0.627; for `C=C1N2CCC(CC2)C1(O)c1ccc(C)cc1` (stereo not drawn) it is -0.123; for `Cn1cccc1/C=C1\C(=O)NC(=O)N(CCC2=CCCCC2)C1=O` it is -0.117. To `Cc1cc(C=C2C(=O)N(C)C(=S)N(C)C2=O)c(C)n1C1CCCCC1` belongs -0.45; to `COc1ccccc1N(CC(=O)NC1CCCCC1)C(=O)c1cnn(C(C)C)c1`, 0.21. The figure for `CC/C(=N\Nc1cccc2ccccc12)c1c(O)[nH]c(=O)[nH]c1=O` is -0.114. Turning to `NC12CN3CN(CN(C3)C1)C2` (tested in a mixture with another compound), the z-score is -0.55. `O=C(c1cc2nc(-c3ccccc3)cc(-c3ccccc3)n2n1)N1CCC2(CC1)OCCO2`: the z-score was -0.525. `Cc1[nH]c2c(Cl)cccc2c1CCN`: the z-score was 0.371. As to `O=[N+]([O-])c1cc2c(cc1CNCCc1ccc3c(c1)OCO3)OCO2`, the z-score came out at 0.309. The figure for `Fc1ccc(NC2=NCCS2)cc1Cl` is 4.82 (active); for `CN1C(=O)NC(=O)C2(Cc3ccccc3N3CCOCC32)C1=O` (stereo not drawn) it is -0.307. To `CCC(=NCCCN(CC)CC)c1c(O)n(C2CCCCC2)c(=O)[nH]c1=O` belongs -0.25; to `CCOC(=O)N(C)c1ccc(C(O)(C(=O)OCC)C(F)(F)F)cc1` (stereo not drawn), -0.0433. `Cc1ccc(N2C(=O)NC(=O)/C(=C\c3ccsc3)C2=O)cc1C`: the z-score was -0.165.

With `O=C(NC(Oc1ccccc1)C(Cl)(Cl)Cl)c1ccccc1` (stereo not drawn), the z-score stood at -0.149.

Compound `C=CCn1c(O)c(/C=C2/C=CC=N2)c(=O)[nH]c1=O` returned a z-score of -0.219.

Consider `CCCCN1C(=N)C(CC)(CC)C(=O)NC1=O`, for which the z-score is -0.0121. The figure for `CSCc1nnc2n1-c1ccc(Cl)cc1C(c1ccccc1)=NC2` is -0.724. The figure for `O=C1C2CCCN2C(c2ccc(Cl)cc2)N1c1ccccn1` (stereo not drawn) is 2.77; for `O=C(COc1ccc(Cl)cc1)NC1CN2CCC1CC2` (stereo not drawn) it is -0.215; for `CN(C)CCN=Cc1c(O)n(Cc2ccco2)c(=O)[nH]c1=O` it is 0.184. As to `COc1ccc(CCNC(=O)COC(=O)Cc2ccccc2)cc1`, the z-score was -0.0964. To `CCOC(=O)C1=C(NC(=S)NC(=O)c2ccccc2)c2ccccc2CC12CCCC2` belongs 2.46. The figure for `CC12CN3CC(C)(CN(C1)C3c1ccco1)C2=O` (stereo not drawn) is 0.289; for `Cc1ccccc1C(O)(Cc1ccccc1)C1CN2CCC1CC2` (stereo not drawn) it is -0.323.

On to `Cc1cccc(N2C(=O)NC(=O)/C(=C\c3cc(C)n(-c4sc5c(c4C#N)CCCC5)c3C)C2=O)c1C`, for which the z-score is 0.0132.

On to `O=C(CN1CCOCC1)c1cccc2ccccc12`, for which the z-score was determined as -0.17. To `CN(C)C(=O)Oc1ccc(OC(=O)N(C)C)cc1` belongs 0.415. The figure for `COc1ccc(C2NCc3ccc4c(c3-n3cccc32)OCO4)cc1O` (stereo not drawn) is 2.45.

The compound `CCCNS(=O)(=O)c1ccc(OCC(=O)N2CCN(Cc3ccc4c(c3)OCO4)CC2)cc1` displayed a z-score of -0.266. In turn, `Cc1nn(Cc2ccccc2)c(C)c1C=C1C(=O)NC(=O)NC1=O` showed a z-score of 2.1. The compound `OC12Oc3ccccc3C=C1N1CCC2CC1` (stereo not drawn) displayed a z-score of 2.17. The compound `N#Cc1ccc(N2CCNCC2)c(F)c1` gave a z-score of 0.268.

In the case of `O=C(c1ccc2c(c1)ncn2C1CCCCCC1)N1CCC2(CC1)OCCO2`, the z-score amounted to -0.0497. To `c1ccc2c(CNC3CCCCC3)c[nH]c2c1` belongs 4.16 (active); to `O=C(C1CCN(S(=O)(=O)c2ccccc2)CC1)N1CCC2(CC1)OCCO2`, 0.255. Regarding `CCOC(=O)C1=C(N)OC(C)=C(C(=O)OCCOC)C12C(=O)Nc1ccccc12` (stereo not drawn), the z-score was 0.399.

Regarding `CNC(=O)OCCc1nccn1C`, the z-score is 3.02 (active). To `c1ccc2c(CNC3CCCCCC3)c[nH]c2c1` belongs -0.0434; to `O=C(NC(=C(Cl)Cl)P(=O)(c1ccccc1)c1ccccc1)c1ccccc1`, -0.29; to `CCS(=O)(=O)NCc1nnc2n1-c1ccc(Cl)cc1C(c1ccccc1)=NC2`, -0.148.

On to `O=C(Nc1ccc(Cl)cc1)O/N=C(\c1ccccc1)c1ccccn1`, for which the z-score stood at -0.375. The figure for `CN1CCN(Cc2ccc(Br)s2)CC1` is 0.759.
